Screens as filed in PubChem BioAssay.
In the library only some 4.9% were active in any assay of this set; here they are far more common.
HSF1 inhib – HSF1 inhibition; AID 2098; NIH3T3-HGL HSE-luciferase, MG132-induced, luminescence 8 h; hits give low values; 300,000 tested, 0.77% active; activity change, negative = inhibition, % at 7.5 µM (by protocol);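 active = more than half of replicate wells show activity change below -50%, luminescence cut by over half; inconclusive = some wells, but at most half, below -50%; inactive = no replicate well below -50%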;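 note: luciferase reports HSF-1 transcriptional activity via heat shock element; 0% = median of DMSO wells and -100% = zero luminescence signal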
HSF-1 act – increases HSF-1 driven luciferase reporter signal; NIH3T3-HGL HSF-1 luciferase reporter, MG132, 8 h; 100% = twice DMSO control signal; activation, % at 9 µM; 300,000 tested, 1.7% active; AID 504408;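 active = mean replicate activation of at least 50% with a set share of replicates each reaching 50%; inconclusive = only one of those two conditions met; inactive = mean below 50% and too few replicates reaching it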;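 note: 0% = median of the neutral control wells and 100% = twice that signal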
Platelet DG rel – modulates dense granule release in human platelets; human platelet-rich plasma, SFLLRN dense granule ATP release, luminescence; inhibition, %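 (compounds screened at 7.5 µM in platelet-rich plasma)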; 300,000 tested, 0.22% active; AID 1663;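 active = mean replicate score, as percent of positive control, at or above 50; inconclusive = mean below 50 but at least one replicate at or above 50; inactive = mean and every replicate below 50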
MPTP inh – permeability transition pore inhibition; 360,000 tested, 1.4% active; inhibition, % at 10 µM; isolated mouse mitochondria, Ca2+ swelling absorbance, 30 min; AID 602449;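 active = inhibition of 50% or more, scaled per plate between neutral and stimulator controls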;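 note: 0% = DMSO wells given calcium and 100% = 1 mM EGTA wells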
dFosB act – enhances mouse delta FosB homodimer DNA binding. activation, % at 25 µM. 340,000 tested, 0.99% active. AID 493131. purified delta FosB, TAMRA-CDK5 oligo fluorescence polarization; percent of positive-control signal above neutral wells;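 active = mean activation above about 17%, with every replicate also reaching it, limit read from the data, passing the limit was not always enough; inconclusive = only one of the two conditions met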
Target sequence (P13346 whole entry, looked up): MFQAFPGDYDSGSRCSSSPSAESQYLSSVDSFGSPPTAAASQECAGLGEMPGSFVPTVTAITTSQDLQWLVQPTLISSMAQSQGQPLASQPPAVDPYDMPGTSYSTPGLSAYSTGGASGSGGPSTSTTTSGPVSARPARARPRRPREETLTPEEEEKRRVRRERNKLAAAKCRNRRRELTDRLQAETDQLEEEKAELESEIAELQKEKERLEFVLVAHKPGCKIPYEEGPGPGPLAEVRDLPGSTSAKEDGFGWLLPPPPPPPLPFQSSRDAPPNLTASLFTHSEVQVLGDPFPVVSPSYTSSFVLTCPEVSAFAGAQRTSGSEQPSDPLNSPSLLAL
HSP90 refold inh – inhibitors of HSP90 luciferase refolding in rabbit reticulocyte lysate. inhibition, % at 5.6 µM. AID 1789. luciferase refolding luminescence, 3 h. 290,000 tested, 0.91% active;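 active = inhibition above the screen-wide mean plus 3 SD, computed separately per campaign, cut at about 16% in these data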;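 note: 0% = DMSO wells and 100% = 60 µM geldanamycin wells; inhibitors lower the luminescence because luciferase stays unfolded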
* = called active by the depositor; ? = inconclusive; · = no result given.

SMILES | HSF1 inhib | HSF-1 act | Platelet DG rel | MPTP inh | dFosB act | HSP90 refold inh
COc1cc(/C=C/C(=O)OC(C)C(=O)NC2CCCCC2C)cc(Cl)c1OC (stereo not given) | 3 | -10 | 4 | -2 | -1 | ·
O=C1S/C(=C\c2ccc(N3CCOCC3)o2)C(=O)N1Cc1ccc(F)cc1 | · | · | · | 3 | -5 | -1
N#CCC(=O)N/N=C/c1ccc(Cl)cc1 | -20 | -39 | 1 | 0 | 3 | 0
O=C(O)c1ccc(Nc2nc(-c3cc4ccccc4oc3=O)cs2)cc1O | 22 | 65* | -4 | -1 | -18 | -2
Fc1ccc(/C=C2\CCCC3=C2Nc2ncnn2C3c2ccc(F)cc2)cc1 (stereo not given) | 66 | 98* | -1 | 1 | -4 | 1
O=C(Cc1nnc(NC(=O)Nc2ccccc2)s1)Nc1ccccc1 | -7 | -10 | 6 | 4 | · | -2
COc1ccc(CNc2ncnc3cc(Cl)ccc23)cc1OC | 1 | 11 | -3 | -1 | -2 | 0
CCc1nc2ccc(C(=O)Nc3cc(-c4ccccc4)ccc3OC)cn2c1N(CCN(C)C)CC1CC1 | · | · | · | -4 | · | ·
Cc1nn(-c2ccccc2)c(Cl)c1/C=N/Nc1nc2ccccc2n1C | 29 | 63* | 2 | 3 | -3 | -4
O=C(/C=C/c1ccc(O)cc1)c1ccccc1 | 40 | 84* | 72* | 3 | -3 | 2
CC(NC(=O)COC(=O)C1CCN(c2ccc(C(F)(F)F)cn2)CC1)c1ccc(F)cc1 (stereo not given) | · | · | · | -1 | -18 | ·
O=C(NC(=S)N1CCN(Cc2ccccc2)CC1)c1cccnc1 | -10 | -1 | 2 | -1 | 3 | 4
c1ccc(SCCOCCN2CCOCC2)cc1 | 25 | 64* | -8 | 0 | 6 | -6
CCOc1ccc(NC(=O)CCc2nnc3ccc(N4CCC5(CC4)OCCO5)nn23)cc1 | 0 | -5 | 18 | -2 | -8 | -3
CCOC(=O)N1CCN(Cc2ccc3c(c2)OCO3)CC1 | 0 | -4 | 14 | 0 | 6 | 0
Cc1ccc(-c2nnc(N3CC(C)OC(C)C3)c3ccccc23)cc1 (stereo not given) | -1 | -5 | 2 | -1 | 4 | 0
C/C=C/COC(=O)c1[nH]c2c(c1C)C(=O)CC(c1ccc(N(C)C)cc1)C2 (stereo not given) | 9 | 10 | 8 | -1 | 85* | -2
Cc1cnc(NC(=O)c2nn(C)cc2[N+](=O)[O-])s1 | 139 | 150* | 6 | -2 | -7 | 7
CCN(CC)CCCN(C(=O)c1ccco1)c1nc(-c2ccc(Cl)cc2)cs1 | 14 | 33 | -6 | 3 | -10 | 7
COc1ccc(Cl)cc1NC(=O)CSc1nc2ccsc2c(=O)n1CC1CCC(C(=O)O)CC1 (stereo not given) | -60* | -69 | -18 | 0 | 0 | 0
COc1ccc(NC(=O)CN2CCCC2)cc1 | 2 | -1 | 3 | 0 | 5 | -1
COc1ccc(-c2cc(-c3cc(C)ccc3O)[nH]n2)cc1 | 252 | 264* | -1 | 3 | 1 | -2
CCN(CC)c1ccc(/C=N/Nc2nc3ccccc3[nH]2)cc1 | 269 | 431* | -1 | 12 | 39* | 7
O=S(=O)(NCc1ccc2c(c1)OCO2)c1ccc(F)cc1 | 2 | 9 | -2 | -2 | 6 | -4
Oc1[nH]c2ccccc2c1N=Nc1nc2ccccc2s1 | 11 | 2 | 2 | 5 | -26 | -5
SMILES | HSF1 inhib | HSF-1 act | Platelet DG rel | MPTP inh | dFosB act | HSP90 refold inh
CC1N(O)C(c2ccc(Cl)cc2Cl)N(O)C1(C)C (stereo not given) | -5 | 5 | 68* | -2 | 0 | -1
CS(=O)(=O)c1ccc(Nc2nc(C(N)Cc3ccc(Cl)cc3)cs2)cc1 (stereo not given) | · | · | · | 25 | · | ·
CCOc1cc(/C=N/NC(=O)C(O)(c2ccccc2)c2ccccc2)ccc1OC(=O)c1ccco1 | 10 | -3 | 8 | 1 | 2 | ·
O=C(CCC(=O)c1cccs1)c1cccs1 | 30 | 55* | 1 | -1 | -4 | 1
Cc1ccc(NC(=O)C2CCCN(c3ncccn3)C2)cc1F (stereo not given) | 23 | 60* | 10 | -2 | 1 | -3
COc1ccc(-c2csc3nc(-c4ccccc4F)oc(=O)c23)cc1 | 63 | 78* | 3 | 2 | 1 | 0
CC(OC(=O)c1nsc(Cl)c1Cl)C(=O)NCc1ccc2c(c1)OCO2 (stereo not given) | -85* | -88 | 3 | -1 | 3 | -1
CN1CCN(C(=S)NC(=O)c2ccccc2Cl)CC1 | -2 | 23 | -8 | -1 | -4 | 4
COc1ccc(CNS(=O)(=O)c2cn(C)c(=O)n(C)c2=O)cc1 | -9 | 1 | -7 | 1 | 10 | -1
CCOC(=O)N1CCC(N2C(=O)c3ccccc3C2Nc2cc(C(=O)OC)cc(C(=O)OC)c2)CC1 (stereo not given) | -78* | -82 | 10 | -1 | -5 | 1
O=C(CCl)NC(Cc1ccccc1)c1ccccc1 (stereo not given) | -85* | -88 | 9 | 1 | 2 | -1
CCN(CC)C(=O)c1cc(-c2ccc(Br)cc2)on1 | 25 | 58* | -1 | -2 | 3 | -5
C=CCN1C(=O)S/C(=C/c2ccsc2)C1=O | -3 | -19 | -2 | 1 | -3 | -3
Nc1c(-c2cccc(Cl)c2)cnc2c(-c3ccccc3)cnn12 | 26 | 64* | -11 | 1 | 2 | 1
O=C1c2ccccc2C(=O)N1CSc1nnnn1-c1ccccc1 | 5 | 22 | 6 | 3 | 3 | -1
Cc1cccc(Nc2nc(NCCCN3CCOCC3)nc(N)c2[N+](=O)[O-])c1 | 8 | 4 | -28 | 0 | 37* | -5
COc1ccc(CCNC(=O)c2cc(-c3ccccc3)c(N3CCOCC3)s2)c(OC)c1OC | 3 | 13 | 6 | 2 | -17 | -3
C=CCN1c2ccccc2[C@]23C[C@@H](C(=O)OC)N(C(=O)c4ccc(Br)cc4)C2=NC(C(=O)OC)=C(C(=O)OC)[C@H]13 | -69* | -75 | 5 | 0 | -5 | ·
CN1C(=O)C(CC(=O)NCC2CCCCC2)SC1=Nc1ccccc1 (stereo not given) | · | · | -4 | 0 | -9 | 1
Cc1nn(-c2ccccc2)c(Cl)c1/C=C1\SC(=S)N(CCCCCC(=O)O)C1=O | 16 | 23 | -5 | 6 | -9 | 1
CCN(CC(=O)Nc1c(F)cccc1F)C(=O)CCSc1ccc(F)cc1 | 4 | 9 | 8 | 0 | 0 | ·
O=C(c1cc2cc(Br)ccc2[nH]1)N1CCc2ccccc21 | 2 | 14 | 3 | 2 | -5 | 2
COc1ccccc1CCC(=O)OCC(=O)Nc1c(Br)cc(C)cc1Br | 18 | 61* | 9 | -2 | -2 | 4
Cc1ccc2nc(NC(=O)c3ccc(OCC4CCCO4)cc3)sc2c1 (stereo not given) | 11 | 57* | -19 | 0 | 7 | -2
O=C(Cc1ccc(F)cc1)OCC(=O)c1cc2ccccc2o1 | -3 | -3 | -3 | 0 | -1 | 16*
CCn1nc(C)c(/C=N/NC(=O)c2c[nH]c3ccccc23)c1C | -70* | -76 | 3 | 0 | 2 | 4
O=C(CS(=O)(=O)c1ccccc1)c1cc2ccccc2oc1=O | 37 | 57* | 8 | 0 | 0 | 4
